# Compound activity (PubChem BioAssay)
# Shown are actives, neighbours in structure and some others; about 5.7% of the full set was active somewhere.
# KB-3-1 cytotox: qHTS assay for MDR1-selective chemotherapeutics: Primary screen using the parental adenocarcinoma cell KB-3-1 | KB-3-1 viability, CellTiter-Glo ATP luminescence, 72 h | Potency, µM (highest dose often 46.1 µM), usual class: cytotoxic | 1.4% of 400,000 active; also: nearly all actives have a fitted effect of over 60% in size
#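 Viability of parental KB-3-1 cells, measured by CellTiter-Glo luminescence, followed a 72 h incubation at 37 °C with pinned compounds in phenol-red-free DMEM containing 10% FBS.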
# KB-V1 cytotox: qHTS assay for MDR1-selective chemotherapeutics: Primary screen using the drug-selected MDR subline cells KB-V1; Potency, µM (top dose mostly 46.1 µM), most hits filed as cytotoxic; AID 1347076, 2019; KB-V1 MDR cells viability, CellTiter-Glo, 72 h; 3.4% of 400,000 active; also: nearly all actives have a fitted effect of over 60% in size
#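 KB-V1, DMEM (no phenol red) + 10% FBS; cpd pin-transferred, titration series; 72 h, 37 degrees C; CellTiter-Glo, luminescence. Data normalized, curve-fit.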
# HT1080-NT tox: qHTS for induction of synthetic lethality in tumor cells producing 2HG: qHTS for the HT-1080-NT fibrosarcoma cell line; HT-1080-NT fibrosarcoma viability, CellTiter-Glo ATP luminescence, 48 h; Potency, µM (doses to about 46.1 µM), for inactives: top-dose activity, negative = less viability, usual class: cytotoxic; 1.6% of 360,000 active;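 also: NT is the 2HG producing partner of a matched IDH1 knockdown line; 0% = DMSO-treated cells and -100% = media-only wells without cells; nearly all actives have a fitted effect of over 55% in size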
#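 Toxicity toward the 2HG-producing NT line was scored as %Activity, normalised to DMSO and no-cell wells, from CellTiter-Glo luminescence after 48 hours' treatment.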
# HT1080 IDH1KD tx: qHTS for induction of synthetic lethality in tumor cells producing 2HG: qHTS for the HT-1080-IDH1KD cell line; HT-1080 IDH1 knockdown viability, ATP luminescence, 48 h; AID 686971, 2013; Potency, µM (series often up to 46.1 µM), for the others: top-dose activity, negative = toxicity, actives largely listed as cytotoxic; 2% of 360,000 active;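 also: 0% = DMSO wells and -100% = cell-free medium wells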
#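 Viability of IDH1-knockdown HT-1080 fibrosarcoma cells was assessed by CellTiter-Glo after 48 h at 37 °C with titrated compound; concentration-effect curves were classified by fit quality and response size.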
# Active calls of the source: *; i = inactive; ? = inconclusive; . = no result shown. Calls follow the shape of the dose curve; as a rule, active = well fitted curve in the direction sought with a large enough effect; inconclusive = small, poorly fitted or top-dose-only effect, or another doubt; inactive = no such curve, though single readings can be large; an effect the other way counts as inactive or inconclusive. Unless noted, % is scaled to controls: 0 for no effect and ±100 for the full control effect; potency is read from the fitted curve at half-maximal effect.
SMILES,KB-3-1 cytotox,KB-V1 cytotox,HT1080-NT tox,HT1080 IDH1KD tx
COc1ccc(OC)c(NC(=O)N(C)CCc2c(C)nn(C)c2C)c1,i,i,.,.
CCOC(=O)C1=C(c2ccccc2)NC(=S)NC1c1cc([N+](=O)[O-])ccc1OC (stereo unspecified),i,i,-4.7%,-3.8%
Nc1nnc(CC(c2ccccc2)c2ccccc2)s1,i,23.1µM*,1.9%,1.1%
Cn1c(Sc2ccc(Br)cc2)c(C=O)c2ccccc21,?,?,?,25.9µM*
CC(=O)c1ccc(NC(=O)CC2Sc3ccccc3NC2=O)cc1 (stereo unspecified),i,i,.,.
C=CCn1c(SCC(=O)c2ccc(Cl)cc2)nnc1-c1ccc2c(c1)OCO2,i,?,0.0%,-12.5%
Cn1c(=O)c2c(-c3ccccc3)n(C3CCCCC3)cc2n(C)c1=O,i,20.6µM*,6.3%,17.1%
CN1CCOc2cc(S(=O)(=O)N3CCN(c4nc(-c5cccs5)nc5ccccc45)CC3)ccc21,.,.,14.8%,3.3%
Cc1ccc2c(CN(C)Cc3ccc(OC(F)F)cc3)cc(=O)oc2c1C,?,16.4µM*,-1.8%,-15.2%
O=C(CCN1CCC(c2ccccc2)C1)c1ccc2c(c1)OCCO2 (stereo unspecified),i,i,4.61µM*,18.4µM*
CNC(=O)COc1ccc(Nc2nnc(-c3ccc(C)c(S(=O)(=O)NC(C)(C)C)c3)c3ccccc23)cc1,i,i,.,.
O=C(N/N=C/c1c(O)ccc2ccccc12)c1cccc(C(F)(F)F)c1,?,i,?,2.31µM*
COc1ccc(CC(=O)N2CCN(c3ccc(F)cc3)CC2)cc1,i,i,22.5%,28.6%
CCCOC(=O)c1cccc(Nc2nc(CCC)cc(=O)[nH]2)c1,?,i,.,.
Cc1c(NC(=O)c2ccc(Br)o2)cccc1-c1nc2ccccc2o1,i,i,.,.
O=C1CN2Cc3c(ccc(Cl)c3Cl)N=C2N1,i,0.164µM*,-3.9%,1.5%
CCc1cccc(NC(=O)Cn2c(-c3ccc(F)cc3)cc(C(C)=O)c2C)c1,i,i,.,.
CCCN(CCC)S(=O)(=O)c1ccc(C(=O)Nc2nc3c(s2)CCc2ccccc2-3)cc1,9.2µM*,i,18.4µM*,?
CC(O)(CS(=O)(=O)Cc1ccc(Cl)cc1)C(=O)Nc1cccc(C(F)(F)F)c1 (stereo unspecified),i,i,?,12.6µM*
O=C(N/N=C/c1ccc([N+](=O)[O-])cc1)c1ccc(COc2ccccc2-c2ccccc2)cc1,?,16.4µM*,-6.0%,6.3%
CC(=O)N1CCCc2cc(S(=O)(=O)N3CCC(C(=O)NCc4cccc(C)c4)CC3)ccc21,i,i,.,.
Cc1ccc(-n2c(SCC(N)=O)nc3c(c2=O)C2(CCCC2)Cc2ccccc2-3)cc1,?,10.3µM*,-5.8%,-3.7%
CC(C)COC(=O)c1ccc2c(c1O)C(=O)c1ccccc1C2=O,i,14.6µM*,4.0%,19.2%
O=C(COC(=O)c1ccc2ncsc2c1)NC(=O)C1CCCCC1,i,i,.,.
CCOc1ccccc1NC(=O)C1CCN(S(=O)(=O)c2cc(Br)cc3c2N(C(C)=O)CC3)CC1,i,i,.,.
SMILES,KB-3-1 cytotox,KB-V1 cytotox,HT1080-NT tox,HT1080 IDH1KD tx
CC(C)(C)c1ccc(Oc2nc3ccccn3c(=O)c2/C=C(\C#N)c2nc3ccccc3[nH]2)cc1,i,i,.,.
COc1ccc([N+](=O)[O-])c(S(=O)(=O)c2ccc(Cl)cc2)n1,?,i,23.1µM*,8.2µM*
O=[N+]([O-])c1cc([N+](=O)[O-])c(N2CCCCCC2)cc1NCCO,i,9.2µM*,-13.8%,?
CCCCn1nc(C(=O)NC2CCCCCC2)c2ccccc2c1=O,.,.,11.3%,3.9%
N#Cc1c(N)nc(N)nc1Nc1ccc(Br)cc1,?,13µM*,-2.7%,1.2%
COc1ccc(-n2cc(-c3ccccc3)c3c(N4CC(C)OC(C)C4)ncnc32)cc1 (stereo unspecified),i,?,?,23.1µM*
Cc1cc(C)n(-c2nc3ccccc3nc2Nc2ccc(Cl)c(Cl)c2)n1,i,i,.,.
CC(=O)c1sc(NC(=O)C2(F)C(F)(F)C(F)(F)C(F)(F)C(F)(F)C2(F)F)nc1C,?,7.31µM*,7.08µM*,7.08µM*
S=C(NCCSCc1ccc(Cl)cc1)Nc1ccccc1,i,?,0.4%,3.4%
O=C(OCc1ccc(Br)cc1)c1cc([N+](=O)[O-])ccc1N1CCOCC1,5.8µM*,1.3µM*,?,2.59µM*
CCCC(CCC)C(=O)NC1CC(=O)N(c2ccc3c(c2)OCCO3)C1 (stereo unspecified),i,i,.,.
CCn1c(C)c(C2N3CC4(C)CN2CC(C)(C3)C4=O)c2ccccc21 (stereo unspecified),i,i,.,.
O=C(Nc1cc(Cl)ccc1Cl)c1cc(S(=O)(=O)NCCc2ccccc2)ccc1F,i,i,.,.
CN(C)S(=O)(=O)N1CCC(Oc2ccc(C(=O)N3C[C@@H]4CCC[C@H]3C4)cc2)CC1,i,9.2µM*,1.4%,-1.0%
CC1CC(C)CN(C(=S)SCc2nc(N)nc(Nc3ccccc3)n2)C1 (stereo unspecified),?,?,?,32.6µM*
O=C(CSc1nc2ccc(NC(=O)CSc3nnnn3Cc3ccccc3)cc2s1)Nc1ccccc1,i,i,?,?
O=[N+]([O-])c1cc(S(=O)(=O)NCCCN2CCOCC2)ccc1Cl,i,i,0.2%,-4.4%
COc1cc(OC)c(/C=C/c2nc3ccccc3o2)c(OC)c1,?,i,.,.
COc1ccc(OC)c2sc(N3CCN(C(=O)c4ccc5ncsc5c4)CC3)nc12,i,i,-20.0%,-13.2%
COc1ccc(/C=C/C(=O)c2ccc(C(=O)/C=C/c3ccc(OC)c(OC)c3)cc2)cc1OC,?,i,-10.1%,0.0%
O=[N+]([O-])c1c(Nc2ccc(O)cc2)cc(Cl)c2nonc12,i,i,9.2µM*,5.8µM*
O=S(=O)(c1cccc(COc2ccc(Cl)cc2Cl)c1)N1CCOCC1,?,?,0.4%,-3.5%
Cc1ccc(N(C(=O)c2nsc(Cl)c2Cl)C(C(=O)NC2CCCC2)c2ccc(O)cc2)cc1C (stereo unspecified),?,i,?,-28.7%
c1ccc(Cn2c(CNc3nc4ccccc4n3CCN3CCCCC3)nc3ccccc32)cc1,i,?,20.6µM*,23.1µM*
O=C(CSc1ccc2c(c1)OCCO2)N1CCN(c2ccccc2O)CC1,?,?,-3.4%,0.0%
CCOC(=O)c1c(S(=O)(=O)N2CCCC(C(=O)Nc3ccc(OCC)cc3)C2)c(C)n(C)c1C (stereo unspecified),i,i,.,.
C/C=C(\NNC(C)=O)c1ccc(O)cc1,i,i,.,.
